# Screening data (PubChem BioAssay)
# Most compounds without a hit are left out; they make up all but 2.6% or so of the library.
# CCT modulator = cytosolic chaperonin activity modulation. purified chaperonin ATPase assay, HTRF ADP detection, 30 min. activity change, % (test concentration not listed), hits read low. 0.3% of 360,000 active. AID 651819; in the data active = activity change below about -30%; note: % is set by controls: 0 for no effect and ±100 for the full control effect
#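 TRiC at 40 or 20 nM final (batch-dependent) in 30 mM Tris pH 7.4, 100 mM KCl, 5 mM MgCl2, 1 mM DTT, with compound at single 76 uM and 10 uM ATP, 30 min at 37 deg C. ADP detected by HTRF Transcreener, 665/615 ratio.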
# A-T KAP1 phos = candidate therapy for ataxia-telangiectasia; F2112 A-T fibroblasts, KAP-1 phosphorylation AlphaLISA; neocarzinostatin DNA damage 30 min before lysis; 0.19% of 320,000 active; Potency, µM (doses to about 57.5 µM), inactives show top-dose activation, most hits filed as activators; note: potency is the fitted concentration of half-maximal effect; % of control where 0% means no effect; nearly all actives have a fitted effect of over 45% in size
#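 hTERT-immortalized A-T patient fibroblasts (F2112), 500 cells/well in OPTI-MEM, 1% FBS, got compounds for 60 min, then NCS for 30 min at 37C. Lysates were then assayed for phospho-KAP-1 by AlphaLISA (anti-pKAP1 donor, anti-KAP1 acceptor beads), 6 hr at 25C.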
# Nrf2 inh = Nrf2 pathway inhibition; A549 ARE-Fluc reporter, luciferase luminescence, 18-24 h; Potency, µM (doses to about 46 µM), inactives show top-dose activity change, negative = inhibition, usual class: inhibitors; 2.1% of 360,000 active; note: potency is the fitted concentration of half-maximal effect; % is set by controls: 0 for no effect and ±100 for the full control effect; nearly all actives have a fitted effect of over 60% in size
#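 A549 ARE_Fluc cells (5000/well, 5% FBS OPTI-MEM) pre-incubated 2 h, then treated with compounds 18-24 h at 37C/5% CO2 in concentration-response. CellTiter-Fluor viability read first; BugLite luciferase luminescence after 15 min at room temperature gives Nrf2 activity.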
# A549 tox = A549 cytotoxicity, counter-screen for Nrf2 inhibitors | A549 ARE-Fluc cells, CellTiter-Fluor viability, 18-24 h | 0.16% of 390,000 active | Potency, µM (highest dose often 46 µM), for inactives: top-dose activity change, negative = cytotoxicity, most hits filed as inhibitors; note: potency is the fitted concentration of half-maximal effect; % is set by controls: 0 for no effect and ±100 for the full control effect
#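 A549 ARE-Fluc cells in 5% FBS OPTI-MEM, 5000 cells/well, rested 2 h then exposed to compounds in concentration-response for 18-24 h at 37 °C. Viability by CellTiter-Fluor fluorescence (Ex 405/Em 525) after 30 min; luciferase luminescence (BugLite, 15 min, RT) read afterwards.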
# TCR act = activators of T cell receptors; primary human leukocytes, anti-CD3, IL-2 HTRF, 48 h; 330,000 tested, under 10 active; Potency, µM (highest dose often 9.22 µM), inactives show at the top dose activation of IL-2 secretion, most hits filed as activators; AID 504894; note: % of control where 0% means no effect
#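 HTRF read-out of IL-2 secretion: europium cryptate donor excited at 320nm, d2 acceptor emission at 665nm. Cells were primary human leukocytes incubated 48 hr with compounds and a-CD3 beads, supplying TCR signal only.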
# Nrf2 ARE act = activates Nrf2 signaling; AREc32 ARE-luciferase reporter (MCF7-derived line), luminescence, 24 h; Potency, µM (titrated, usually from 46.1 µM), inactives show at the highest dose activation, hits mostly activators; 0.31% of 410,000 active; AID 624171; note: potency is the fitted concentration of half-maximal effect; % of control where 0% means no effect; nearly all actives have a fitted effect of over 65% in size
#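 For detection, Steady-Glo was added and plates sat 30 min at RT; before that, AREc32_Fluc cells grown overnight in OPTI-MEM/5% FBS had been treated with 23 nL compound for 24 hr at 37 deg C.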
# * hit, by the source's call; u = inconclusive; x = no result given; [ ] = dose if it differs, or a comment. Unless noted, calls come from the whole dose curve; as a rule, active = well fitted curve in the direction sought with a large enough effect; inconclusive = small, poorly fitted or top-dose-only effect, or another doubt; inactive = no such curve, though single readings can be large; an effect the other way counts as inactive or inconclusive.
SMILES,CCT modulator,A-T KAP1 phos,Nrf2 inh,A549 tox,TCR act,Nrf2 ARE act
NS(=O)(=O)c1ccc(CCNC(=O)CCCn2ncn3c(cc4occc43)c2=O)cc1,0,1%,16%,6%,2%,0%
COc1ccc(NC(=O)c2ccc(CN3CCc4ccccc4C3)cc2)cc1OC,0,8%,21µM*,0%,-10%,2%
CC(/C=N/NC(=O)c1cccnc1)=C\c1ccco1,2,4%,12%,7%,1%,u
COc1cc(NC(=O)c2cc(-c3ccccc3)nc3c2cnn3C(C)C)cc(OC)c1OC,1,-11%,u,u,1%,-1%
CNC(=O)c1cccc(NC(=O)c2cc(-c3ccccc3)nc3c2cnn3C(C)C)c1,2,-3%,21µM*,-20%,4%,0%
CCCC(=O)Nc1ccc(C(=O)Nc2cc(C(F)(F)F)ccc2Cl)cc1,1,-2%,10µM*,-14%,-6%,0%
CC(=O)N1c2ccc(S(=O)(=O)N3CCC(C(=O)N4CCCC(C)C4)CC3)cc2CC1C (stereo not given),0,1%,16µM*,-8%,-8%,0%
CCCc1nc([N+](=O)[O-])c(S(=O)(=O)c2ccccc2)n1CC(C)C,-2,18%,1%,-12%,-5%,5.6µM*
CCOc1cccc(C2CC(=O)Nc3cc4c(cc32)OCCO4)c1 (stereo not given),x,x,15µM*,-8%,x,-1%
Nc1cc(-c2cccc(Br)c2)nn1Cc1ccccc1,1,7%,2%,-8%,-3%[46.1 µM],4%
O=C(NCC1OCCc2ccccc21)c1ccc(NC(=O)c2ccc(Cl)cc2Cl)cc1 (stereo not given),-7,2%,-27%,-9%,-2%[46.1 µM],-1%
COc1ccc(C(=O)Nc2ccc(-c3nc4cc(C)ccc4o3)c(O)c2)cc1,x,x,u,-2%,x,6%
CCn1c(SCC(=O)N/N=C/C=C\c2ccccc2[N+](=O)[O-])nnc1-c1ccccc1,-3,10%,16µM*,-17%,3%,16%
Cc1ccc(Nc2nc3nonc3nc2Nc2cccc(C(F)(F)F)c2)cc1Cl,x,x,3.3µM*,7.3µM*,x,-2%
Cc1ccc(OCc2cc(C(=O)N3CCCCCCC3)no2)cc1C,-2,5%,u,0%,0%,3%
COc1ccc(N(CCCN2C(=O)c3cccc4cccc(c34)C2=O)C(=O)c2cccc(OC)c2)cc1,-1,1%,-17%,-6%,-5%[46.1 µM],u
CCCc1ccc2oc(C(=O)NCCN3CCCC(O)C3)c(C)c2c1 (stereo not given),-3,15%,u,8%,3%,4%
CCC1CCCCN1S(=O)(=O)c1ccc(C(=O)Nc2nnc(-c3cccs3)o2)cc1 (stereo not given),-1,4%,5µM*,u,-2%[46.1 µM],0%
CCOC(=O)CS(=O)(=O)c1nc(-c2ccccc2)cc(C(F)(F)F)n1,0,-4%,u,u,4%,u
O=c1[nH]c(=O)n(-c2ccccc2)c2c1C(C(F)(F)F)(C(F)(F)F)N=C(CCC1CCCCC1)N2,1,-2%,18µM*,u,-2%[46.1 µM],0%
Cc1ccc(C)c(N2CCN(C(=O)c3ccc(CS(=O)Cc4ccc(Cl)cc4)o3)CC2)c1 (stereo not given),3,-1%,21µM*,u,-3%,0%
COc1ccc(OCCSc2nc3ccccc3c(=O)[nH]2)cc1,0,4%,4.1µM*,-9%,1%,3%
COCCNC(=O)c1c[nH]c2ccc(S(=O)(=O)N3CCc4ccccc43)cc2c1=O,-2,5%,16µM*,-9%,4%,0%
O=C(Nc1cccc([N+](=O)[O-])c1)Nc1cccc([N+](=O)[O-])c1,0,2%,-23%,-21%,-4%,u
CC(=O)N1CCN(c2cc(N3CCc4ccccc4C3)c(F)cc2[N+](=O)[O-])CC1,-2,5%,23µM*,u,x,4%
O=C(NCc1ccco1)c1cc2cc3ccc(Cl)cc3nc2o1,-1,-6%,23µM*,u,6%,12%
COc1ccc(OC)c(CNC(=O)CCSCc2ccc(F)cc2Cl)c1,-2,1%,-22%,13%,6%,0%
COc1ccc(OC)c(-c2csc(NC(=O)Cn3[nH]c(=O)c4ccccc4c3=O)n2)c1,1,16%,10µM*,-17%,-1%,2%
